# Screens as filed in PubChem BioAssay.
# Vif-APOBEC3G blk = qHTS for Inhibitors of Vif-A3G Interactions: qHTS | DNA dC->dU-editing enzyme APOBEC-3G (Homo sapiens), Q9HC16 | HeLa A3G-eYFP + Vif (tagged APOBEC3G with the HIV-1 protein that degrades it), YFP fluorescence, overnight | Potency, µM (series often up to 46.1 µM), for inactives: top-dose activity, negative = active, usual class: inhibitors | actives 0.076% (n = 410,000); further: potency means the concentration at half of the fitted maximal effect; on the % scale 0 is the no-effect control and ±100 the full control effect; nearly all actives have a fitted effect of over 60% in size
#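 Read-out is eYFP fluorescence (Ex 488/Em 500-530) from Vif-expressing HeLa A3G-eYFP cells; more signal means A3G escaped Vif-mediated degradation. Cells plated overnight, compound pinned in, incubated overnight at 37 deg C.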
# PLK1 PBD block = qHTS for Inhibitors of PLK1-PDB (polo-like kinase 1 - polo-box domain): Primary Screen | Serine/threonine-protein kinase PLK1 (Homo sapiens), P53350 | Plk1 PBD binding of FITC phosphopeptide, fluorescence polarization | Potency, µM, for the others: max response, negative = inhibition, usual class: inhibitors | actives 2.8% (n = 360,000); further: potency means the concentration at half of the fitted maximal effect; series mostly up to about 57 µM; on the % scale 0 is the no-effect control and ±100 the full control effect; nearly all actives have a fitted effect of over 65% in size
# Target sequence (P53350 whole entry, looked up, the tested form may be a part): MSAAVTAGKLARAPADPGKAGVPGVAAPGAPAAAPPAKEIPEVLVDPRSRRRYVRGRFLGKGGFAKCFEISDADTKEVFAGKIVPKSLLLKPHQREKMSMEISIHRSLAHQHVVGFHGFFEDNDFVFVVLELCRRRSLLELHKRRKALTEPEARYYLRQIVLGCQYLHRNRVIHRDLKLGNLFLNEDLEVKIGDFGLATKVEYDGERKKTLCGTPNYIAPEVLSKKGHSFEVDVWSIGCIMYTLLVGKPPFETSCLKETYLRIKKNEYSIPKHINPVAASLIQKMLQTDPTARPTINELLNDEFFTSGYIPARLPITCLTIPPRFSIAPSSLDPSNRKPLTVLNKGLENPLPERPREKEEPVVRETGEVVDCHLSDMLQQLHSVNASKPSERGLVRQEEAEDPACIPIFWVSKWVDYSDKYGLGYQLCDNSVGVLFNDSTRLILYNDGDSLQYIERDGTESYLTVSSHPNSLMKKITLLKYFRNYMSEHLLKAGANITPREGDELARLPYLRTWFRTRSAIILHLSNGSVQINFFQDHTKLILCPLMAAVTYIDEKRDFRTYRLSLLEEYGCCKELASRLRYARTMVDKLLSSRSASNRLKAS
# VDR inh = Inhibitors of the vitamin D receptor (VDR): qHTS. Vitamin D3 receptor (Homo sapiens), P11473. VDR-SRC2-3 peptide fluorescence polarization, 2 h. Potency, µM, inactives show max response, negative = inhibition, actives largely listed as inhibitors. actives 0.93% (n = 400,000); further: potency means the concentration at half of the fitted maximal effect; on the % scale 0 is the no-effect control and ±100 the full control effect
#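 Fluorescence polarization assay of small-molecule disruption of VDR binding to coregulator peptide SRC2-3. Compounds and controls pin-transferred, then read after 2 h incubation at ambient room temperature.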
# TSHR antagonist = Antagonists of the Thyroid Stimulating Hormone Receptor: HTS campaign; actives 0.2% (n = 330,000); AID 504810, 2011; Thyrotropin receptor (Homo sapiens), P16473; activity change, negative = inhibition, % at 11.5 µM; TSHR-expressing cells, TSH-stimulated cAMP HTRF, 2 h; stronger effect = lower value;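 active means activity change below a set negative limit, meaning inhibition stronger than a set level, cut at about -70% in these data; inconclusive means activity change between two set negative limits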; further: on the % scale 0 is the no-effect control and ±100 the full control effect
#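 Competitive HTRF cAMP read-out (cryptate anti-cAMP antibody, cAMP-d2; 30 min, room temperature) in freshly harvested TSHR cells. Compounds added before TSH at EC80 (4nM final), followed by 2 hours' incubation at 37 deg C.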
# Vif-APOBEC3F blk = qHTS for Inhibitors of Vif-A3F Interactions: qHTS. HeLa A3F-eYFP + Vif (tagged APOBEC3F with the HIV-1 protein that degrades it), YFP fluorescence increase. Potency, µM (highest dose often 46.1 µM), inactives show at the top dose activity, negative = active. actives 0.2% (n = 390,000). AID 602313, 2012; further: potency means the concentration at half of the fitted maximal effect; % of control where 0% means no effect; nearly all actives have a fitted effect of over 65% in size
#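 HeLa cells stably expressing Vif plus C-terminally eYFP-tagged A3F were seeded, incubated overnight at 37 deg C, dosed with compound, incubated overnight again at 37 deg C. Yellow fluorescence (Ex 488/Em 500-530) reported blocked Vif-mediated A3F-eYFP degradation.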
# Active calls of the source: *; ? = inconclusive; . = no result given. Rows were chosen to be rich in hits. Some 3.1% of all compounds tested hit in one or more screens of this group. Unless noted, the call rests on the fitted dose curve; in most records, active means well fitted curve in the direction sought with a large enough effect; inconclusive means small, poorly fitted or top-dose-only effect, or another doubt; inactive means no such curve, though single readings can be large; an effect the other way counts as inactive or inconclusive.
SMILES,Vif-APOBEC3G blk,PLK1 PBD block,VDR inh,TSHR antagonist,Vif-APOBEC3F blk
C=C1C=C(C(F)F)n2ncc(C(=O)Nc3ccc(Br)cc3C(F)(F)F)c2N1,-2%,.,.,.,.
C=C1CCC2[C@](C)(CO)C(O)CC[C@]2(C)C1C/C=C1/C(=O)OCC1O (stereo partly drawn),.,.,-2%,.,.
O=[N+]([O-])c1ccc(SCCc2ccncc2)cc1,-5%,19µM*,?,-2,0%
Cc1ccc(NC(=O)Nc2c(C)n(C)n(-c3ccccc3)c2=O)cc1C,0%,21µM*,?,-6,-18%
C[C@H](NC(=O)CCn1nnc2ccccc2c1=O)C(=O)O,-1%,3%,-22%,-20,-2%
Cc1cc(C)c2c(=O)n(CC(=O)Nc3cccc(F)c3)sc2n1,-6%,1.9µM*,14µM*,-4,-3%
Cc1cccc(C)c1NC(=O)c1cc(S(=O)(=O)N2CCOCC2)ccc1F,0%,-13%,-11%,11,-11%
CCOC(=O)c1cc([N+](=O)[O-])cc([N+](=O)[O-])c1Sc1ncnc2nc[nH]c12,-17%,21µM*,50µM*,.,10%
CCn1c2c(c3cc(C(=O)O)ccc31)CCCC2=O,8%,30µM*,-10%,1,1%
C=CCc1cccc2cc(NC(C)=O)c(=O)oc12,1%,27µM*,-13%,2,-7%
Cc1cc(C)cc(NC(=O)C2CCN(C(=O)[C@@H]3Cc4ccccc4CN3)CC2)c1,0%,4.7µM*,?,3,3%
CC(C)(C)Nc1oc(-c2ccccc2)nc1-c1ccccc1F,.,.,5%,.,.
Cc1ccccc1C(=O)c1c[nH]c(C(=O)NCc2cccs2)c1,-6%,27µM*,-7%,-12,5%
O=C(N/N=C/c1c[nH]c2ccccc12)c1[nH]c2ccc(Br)cc2c1-c1ccccc1,?,8.4µM*,-16%,12,-7%
O=C1C2C(c3ccccc3)CC=CC2C(c2cccc([N+](=O)[O-])c2)N1Cc1ccccc1 (stereo not drawn),0%,.,-25%,.,.
CCCNC(=O)CCn1c(=S)oc2ccccc21,0%,12µM*,?,-1,4%
COc1ccc(C(=O)Nc2nnc(C(F)(F)F)s2)cc1,0%,27µM*,-24%,-32,.
OCCNc1nc2ccccc2nc1NCCO,0%,-3%,3%,-7,-3%
O=[N+]([O-])c1ccc(Nc2ccccn2)c([N+](=O)[O-])c1,9%,-16%,9%,1,12%
CC(=O)Nc1n[nH]c(=S)s1,-4%,-14%,50µM*,.,17%
CCn1c(N)c(C(=O)NCC2CCCO2)sc1=S (stereo not drawn),-1%,4.7µM*,35µM*,32,-4%
CC(=O)Nc1ccc(C(=O)CSc2nc3ccccc3n2CC(=O)N2CCCC2)cc1,3%,?,79µM*,1,-1%
CCOC(=O)C(C(=O)OCC)c1cc(Br)c2noc3c2c1C(=O)c1ccccc1-3,-9%,1.9µM*,?,8,?
CCc1ccc2oc(-c3ccc(C)c(NC(=O)COc4ccc(Cl)cc4)c3)nc2c1,1%,.,.,.,.
Cc1cnnn1-c1ccc(C(=O)CCl)cc1,-3%,3.8µM*,-23%,-1,-2%
SMILES,Vif-APOBEC3G blk,PLK1 PBD block,VDR inh,TSHR antagonist,Vif-APOBEC3F blk
COc1cccc(N2CCN(c3ccc4nnc(CCC(=O)Nc5cccc(C(C)=O)c5)n4n3)CC2)c1,-7%,21µM*,?,-6,2%
O=S(=O)(c1ccc2oc(=S)[nH]c2c1)N1CCOCC1,1%,2.7µM*,?,-4,-11%
CCOC(=O)c1ccc(-n2c(CCC(=O)O)ccc2-c2cccs2)cc1,2%,19µM*,?,-10,-18%
CCOC(=O)Nc1ccc2c3c(cccc13)-c1ccccc1-2,?,-9%,-1%,.,3.5µM*
NSc1nc(N)c2nc(-c3ccccc3)c(-c3ccccc3)nc2n1,-16%,13µM*,8.9µM*,-20,9%
CCn1nc(C)cc1C(=O)Sc1ccc(Cl)cc1Cl,-3%,19µM*,79µM*,-9,?
Cc1ccc(-n2ncc3c(N4CCN(C)CC4)ncnc32)cc1Cl,-1%,.,20%,.,0%
c1ccc2c(c1)ncc1cccn12,1%,-14%,-11%,-9,-2%
COc1ccccc1CCNC(=O)C(=O)NCC(c1cccs1)S(=O)(=O)c1ccc(C)cc1 (stereo not drawn),0%,.,18%,.,2%
C=C1C[C@@]23CC[C@H]4[C@@](C)(CCC[C@@]4(C)C(=O)OC4OC(CO)C(O)C(O)C4O)[C@@H]2CC[C@]1(OC1OC(CO)C(O)C(O)C1OC1OC(CO)C(O)C(O)C1O)C3 (stereo partly drawn),.,.,9%,-7,.
C=CCn1c(SCCN2CCOCC2)nc2c1c(=O)[nH]c(=O)n2C,3%,-14%,-5%,13,-13%
NC(=O)C1CCN(c2nc(-c3ccc(N4CCCCC4)nc3)cs2)CC1,.,.,.,-4,.
Cc1ccc(OCC(=O)O/N=C(\N)Cc2ccc(Cl)cc2)cc1,1%,2.7µM*,-22%,-23,3%
O=C(CCC(=O)OCc1ccc(Br)cc1)Nc1ccccc1,0%,27µM*,?,-3,5%
O=[N+]([O-])c1cc(S(=O)(=O)N2CCCC2)ccc1O,0%,-13%,0%,-4,-7%
O=C(CC(Nc1ccccc1Cl)C(=O)O)c1ccccc1 (stereo not drawn),-7%,-25%,25µM*,2,-10%
CC1CCN(C(=O)CN(c2cccc(F)c2)S(C)(=O)=O)CC1,0%,-9%,14%,16,2%
CN(c1ccccc1)c1nc(C#N)nc(N2CCOCC2)n1,-1%,.,-29%,.,.
O=C1CS(=O)(=O)N(Cc2ccc(F)cc2)c2ccccc21,-11%,-11%,79µM*,2,10%
O=C(Cc1ccccc1)NCc1n[nH]c(=S)n1-c1ccccc1,-3%,27µM*,2%,-8,-10%
COc1ccccc1CN1C(=O)C(=O)c2cccc(C)c21,-1%,.,-1%,.,-18%
